Experiment [1] can be described thus: StAR promoter reporter inhibitors, counter-screen for LRH-1 inverse agonist project, cell-based, luminescence, high throughput (AID 651611). To be noted: StAR promoter luciferase reporter counterscreen, at 3.6 µM, active compounds read high. Background: A counterscreen serves to expose hits that act by an unwanted route or on another target.
Experiment [2] deals with Nuclear receptor subfamily 5 group A member 2 (Homo sapiens) (UniProt O00482). The experiment can be described thus: NR5A2 activity suppression in reporter cells – cell-based, luminescence, confirmation (AID 651613; in the data active = inhibition above about 42%;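 also: HEK293T cells co-transfected with LRH-1 and StAR promoter luciferase reporter; 0% = vehicle wells and 100% = parental cells lacking receptor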). To be noted: cell-based LRH-1 luciferase reporter, inverse agonism; at 3.6 µM; active compounds read high.
Experiment [3] has as its target Steroidogenic factor 1 (Homo sapiens) (UniProt Q13285). The experiment can be described thus: inverse agonism at SF1 nuclear receptor – cell-based, luminescence, high throughput, counter-screen for LRH-1 inverse agonist project (AID 651614; in the data active = inhibition above about 44%;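 also: cells cotransfected with StAR promoter reporter and SF1 expression vector; 0% = vehicle on cells with receptor and 100% = vehicle on cells lacking receptor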). Conditions: cell-based SF1 luciferase reporter, at 3.6 µM, active compounds read high.
A short description of experiment [4]: compounds suppressing VP16-driven luciferase signal – cell-based, luminescence, high throughput, counter-screen for LRH-1 inverse agonist project (AID 651615; in the data active = inhibition above about 33%). To be noted: Gal4-VP16 luciferase reporter cells, at 3.6 µM, active compounds read high.

The structures appear in SMILES notation. Calls of active or inactive are those of the source. Rule as the data show it, unless noted: active = inhibition above about 28%; inactive = the rest.

Chain of Steroidogenic factor 1 (Homo sapiens) (Q13285 whole entry, looked up, the tested form may be a part): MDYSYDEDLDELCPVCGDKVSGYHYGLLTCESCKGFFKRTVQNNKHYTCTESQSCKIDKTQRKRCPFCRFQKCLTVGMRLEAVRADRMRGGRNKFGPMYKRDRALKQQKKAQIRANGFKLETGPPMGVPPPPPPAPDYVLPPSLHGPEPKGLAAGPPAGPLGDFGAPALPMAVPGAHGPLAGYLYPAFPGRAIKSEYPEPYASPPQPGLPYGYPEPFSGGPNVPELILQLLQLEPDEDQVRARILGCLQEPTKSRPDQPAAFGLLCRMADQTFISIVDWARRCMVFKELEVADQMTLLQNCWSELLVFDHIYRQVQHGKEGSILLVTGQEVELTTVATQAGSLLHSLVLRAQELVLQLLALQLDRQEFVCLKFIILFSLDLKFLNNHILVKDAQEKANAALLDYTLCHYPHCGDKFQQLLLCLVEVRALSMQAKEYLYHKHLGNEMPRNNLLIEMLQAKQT
Chain of Nuclear receptor subfamily 5 group A member 2 (Homo sapiens) (O00482 whole entry, looked up): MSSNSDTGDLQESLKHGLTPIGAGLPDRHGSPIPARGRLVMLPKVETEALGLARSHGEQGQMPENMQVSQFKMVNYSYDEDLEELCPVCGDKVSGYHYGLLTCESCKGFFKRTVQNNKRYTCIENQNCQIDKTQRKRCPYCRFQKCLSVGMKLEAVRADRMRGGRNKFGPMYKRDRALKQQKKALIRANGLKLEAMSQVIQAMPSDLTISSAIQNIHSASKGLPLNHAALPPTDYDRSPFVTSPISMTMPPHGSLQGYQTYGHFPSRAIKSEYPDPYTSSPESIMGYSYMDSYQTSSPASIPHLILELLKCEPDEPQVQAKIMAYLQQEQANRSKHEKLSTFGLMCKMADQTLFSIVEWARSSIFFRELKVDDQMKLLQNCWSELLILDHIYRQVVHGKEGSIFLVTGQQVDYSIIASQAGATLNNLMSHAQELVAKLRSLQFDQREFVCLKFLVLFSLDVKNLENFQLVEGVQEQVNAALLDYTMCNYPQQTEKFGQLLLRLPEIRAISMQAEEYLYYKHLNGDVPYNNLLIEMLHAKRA

On to `N#Cc1cc(Br)ccc1N=C1CCCN1c1ccccc1`, for which the inhibition (usually the change of the read-out against control, counted positive when it falls) in experiment [1] is 2.82% (inactive); in experiment [2] it was 44.5% (active); in experiment [3] it was 42.6% (inactive); in experiment [4] it was 0.34% (inactive).
In the case of `CCOC(=O)CC1CCCCN1C(=O)c1cc(COc2cccc3cnccc23)on1` (stereo unspecified), the inhibition is 39% (active) in experiment [1], 58.9% (active) in experiment [2], 62.1% (active) in experiment [3] and 61.4% (active) in experiment [4].
For `CC(=O)N1CCc2c(sc(NC(=O)c3ccc([N+](=O)[O-])o3)c2C#N)C1`, the inhibition is -28.6% (inactive) in experiment [1], 36% (inactive) in experiment [2], 43.8% (active) in experiment [3] and -119% (inactive) in experiment [4].
For `COc1ccc(NC(=O)CN2C(=O)NC(C)(c3ccc(C)cc3)C2=O)c([N+](=O)[O-])c1` (stereo unspecified), the inhibition is 9.06% (inactive) in experiment [1], 56.2% (active) in experiment [2], 55.1% (active) in experiment [3] and -9.49% (inactive) in experiment [4].
Regarding `CC(=O)Nc1ccc(NC(=O)COC(=O)c2c(C)nn(-c3ccccc3)c2C)cc1`, the inhibition is 10.2% (inactive) in experiment [1], 51.6% (active) in experiment [2], 50.9% (active) in experiment [3] and -22.5% (inactive) in experiment [4].
Regarding `COc1ccc(NC(=O)CSc2nc(O)cc(=O)n2-c2ccccc2OC)cc1`, the inhibition in experiment [1] was 4.7% (inactive); in experiment [2], 47.5% (active); in experiment [3], 38.3% (inactive); in experiment [4], 2.37% (inactive).
As to `O=C(CSc1nc(=O)n2cc(Cl)ccc2n1)Nc1ccc2c(c1)OCCO2`, the inhibition was 3.01% (inactive) in experiment [1], 47.8% (active) in experiment [2], 44.1% (active) in experiment [3] and -4.83% (inactive) in experiment [4].
Turning to `COc1ccc(C(NC(=O)C(C)C)c2ccc3cccnc3c2O)cc1` (stereo unspecified), the inhibition was 84.5% (active) in experiment [1], 103% (active) in experiment [2], 91.8% (active) in experiment [3] and 87.7% (active) in experiment [4].
For `COc1cc(-c2cc(NC=O)c3ncc(-c4ccc(C(C)=O)cc4)n3c2)ccc1O` the same measures were 56.8% (active), 64.4% (active), 60.6% (active) and -49.1% (inactive).
Take `O=C(CCl)Nc1cccc2ncccc12`: the inhibition in experiment [1] was 55.6% (active); in experiment [2] it was 61.7% (active); in experiment [3] it was 60.9% (active); in experiment [4], -58.5% (inactive).
Turning to `COc1ccc(NC(=O)CSc2nc(N)c(-c3ccccc3)c(=O)[nH]2)cc1`, the inhibition is 9.25% (inactive) in experiment [1], 63.2% (active) in experiment [2], 57.5% (active) in experiment [3] and -7.75% (inactive) in experiment [4].
`CC(C)Oc1cccc(-c2cc(C(=O)NN3CCOCC3)c3ccccc3n2)c1`: the inhibition is 17.5% (inactive) in experiment [1], 40.7% (inactive) in experiment [2], 40.4% (inactive) in experiment [3] and -17.7% (inactive) in experiment [4].
Taken in the same sequence, the figures for `O=C(Nc1cc(-c2nc3ncccc3o2)ccc1Cl)c1ccc([N+](=O)[O-])o1` were 15.3% (inactive), 52.2% (active), 53.2% (active) and -25.6% (inactive).
In the case of `CCOCc1c(C(=O)Nc2ccccc2N2CCN(C)CC2)oc2ccccc12`, the inhibition in experiment [1] was 13.5% (inactive); in experiment [2] it was 70.5% (active); in experiment [3] it was 73% (active); in experiment [4], 8.89% (inactive).

The values above are taken from PubChem BioAssay.
